Test results taken from the supplement of paper PMC3545927.
The list shows a part of the results. No count for the full screen is at hand.

Target: furin, P09958
Test: furin cleavage Z-score vs untreated control; higher = more cleavage, active = 3.5 or more, inactive = 1 or less, 8 variable residues between constant flanks
Outline: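 Cleavage by purified furin was measured on 8-mer peptides fused to a cDNA oligonucleotide and held on magnetic beads by their N-terminus. Reactions (0.01 ml, 1:10 enzyme:substrate) ran 7.5, 15 or 30 min in 50 mM HEPES pH 7.5 with CaCl2 and NaCl. Released DNA was adapter-tagged by PCR and sequenced, with read counts giving abundance. Log counts versus furin-free reactions were lowess-adjusted and scaled by median absolute deviation to give the cleavage Z-score.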

Chain of furin, P09958 (P09958 whole entry): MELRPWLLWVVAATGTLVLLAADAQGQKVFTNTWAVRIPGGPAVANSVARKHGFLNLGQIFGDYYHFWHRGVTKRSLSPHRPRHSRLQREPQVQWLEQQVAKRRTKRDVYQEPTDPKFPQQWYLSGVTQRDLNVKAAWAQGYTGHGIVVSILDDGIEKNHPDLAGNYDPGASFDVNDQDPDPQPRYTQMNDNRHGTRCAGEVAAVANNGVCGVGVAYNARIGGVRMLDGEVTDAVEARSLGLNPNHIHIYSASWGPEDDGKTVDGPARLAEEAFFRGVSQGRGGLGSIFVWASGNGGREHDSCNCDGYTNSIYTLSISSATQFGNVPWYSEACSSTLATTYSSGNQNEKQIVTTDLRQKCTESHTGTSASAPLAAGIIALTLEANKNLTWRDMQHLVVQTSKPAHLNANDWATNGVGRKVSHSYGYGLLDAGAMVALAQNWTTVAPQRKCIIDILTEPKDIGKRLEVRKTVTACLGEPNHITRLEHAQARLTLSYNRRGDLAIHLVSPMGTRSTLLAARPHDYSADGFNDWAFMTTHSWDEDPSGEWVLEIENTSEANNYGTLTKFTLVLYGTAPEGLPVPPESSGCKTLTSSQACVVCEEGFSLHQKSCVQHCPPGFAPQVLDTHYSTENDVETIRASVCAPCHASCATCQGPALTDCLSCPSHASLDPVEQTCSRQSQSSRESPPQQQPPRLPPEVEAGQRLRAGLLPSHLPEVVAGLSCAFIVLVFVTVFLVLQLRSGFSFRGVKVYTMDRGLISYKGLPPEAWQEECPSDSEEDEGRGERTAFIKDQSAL

Row | Sequence | furin cleavage Z-score (7.5 min) | furin cleavage Z-score (15 min) | furin cleavage Z-score (30 min)
1 | CASTWCSAHLAGNASASA [HC2508] | 0.983 (inactive) | 0.815 (inactive) | 0.802 (inactive)
2 | CAMILMTHFFAGNASASA [HC1582] | -0.371 (inactive) | -0.697 (inactive) | -2.29 (inactive)
3 | CAHCTTPCSGAGNASASA [HC1955] | -1.08 (inactive) | -1.68 (inactive) | 0.655 (inactive)
4 | CAEQVVCCSMAGNASASA [HC2142] | -0.416 (inactive) | -0.852 (inactive) | 2.1
5 | CAKCDELAAKAGNASASA [HC860] | 1.37 | 1.03 | -0.237 (inactive)
6 | CAKVKREKRGAGNASASA [FS-454] | 11.2 (active) | 10.5 (active) | 9.94 (active)
7 | CARQKKLAEKAGNASASA [FS-2585] | 0.116 (inactive) | -2.1 (inactive) | 0.509 (inactive)
8 | CASVSREDRGAGNASASA [FS-1491] | -0.464 (inactive) | -0.739 (inactive) | -0.69 (inactive)
9 | CAKVKREAEKAGNASASA [FS-1674] | 5.11 (active) | 4.39 (active) | 5.05 (active)
10 | CAPEKRSVFAAGNASASA [FS-2874] | -0.508 (inactive) | -0.764 (inactive) | -1.36 (inactive)
11 | CAPEKRAKRGAGNASASA [FS-1044] | 10.2 (active) | 9.94 (active) | 7.39 (active)
12 | CAGHQREKRGAGNASASA [FS-428] | 11.3 (active) | 13.2 (active) | 10.6 (active)
13 | CAEPPEAKRGAGNASASA [FS-1117] | 0.349 (inactive) | -1.82 (inactive) | -0.871 (inactive)
14 | CAPKPCGIVPAGNASASA [HC406] | 0.0213 (inactive) | 0.68 (inactive) | 1.33
15 | CAESKRLVDTAGNASASA [FS-1880] | -0.698 (inactive) | 0.318 (inactive) | 0.434 (inactive)
16 | CAEVVTSTTVAGNASASA [HC2238] | -0.88 (inactive) | -1.41 (inactive) | 0.307 (inactive)
17 | CAGFDRKKRGAGNASASA [FS-238] | 9.36 (active) | 9.95 (active) | 8.88 (active)
18 | CARQPRSNGDAGNASASA [FS-2292] | 0.463 (inactive) | -0.49 (inactive) | 1.56
19 | CAKVKRSQGDAGNASASA [FS-1985] | 3.98 (active) | 3.48 | 3.75 (active)
20 | CALHKRQVGDAGNASASA [FS-1675] | -0.324 (inactive) | -0.439 (inactive) | 0.074 (inactive)
21 | CALRTREKRGAGNASASA [FS-549] | 7.16 (active) | 7.31 (active) | 5.83 (active)
22 | CAQRNLKKRGAGNASASA [FS-914] | 10.1 (active) | 13.1 (active) | 11.1 (active)
23 | CALRNRLFRGAGNASASA [FS-359] | 0.887 (inactive) | 1.52 | -0.676 (inactive)
24 | CATTPHSGSWAGNASASA [HC49] | -0.934 (inactive) | -0.777 (inactive) | -0.65 (inactive)
25 | CAEDRDRSELAGNASASA [HC488] | 0.995 (inactive) | 1.63 | 0.694 (inactive)

Row | Sequence | furin cleavage Z-score (7.5 min) | furin cleavage Z-score (15 min) | furin cleavage Z-score (30 min)
26 | CARTPCSAHLAGNASASA [HC2473] | 0.852 (inactive) | -0.775 (inactive) | 2.15
27 | CAITPCSAHLAGNASASA [HC2464] | -1.38 (inactive) | 0.00684 (inactive) | -0.357 (inactive)
28 | CATCPCSGSWAGNASASA [HC1860] | -0.794 (inactive) | -0.696 (inactive) | -0.69 (inactive)
29 | CAMTPCSGSWAGNASASA [HC1826] | -0.934 (inactive) | -2.45 (inactive) | -0.784 (inactive)
30 | CATFAVEKRGAGNASASA [FS-1289] | 1.19 | 0.186 (inactive) | 0.573 (inactive)
31 | CAAPHREKRGAGNASASA [FS-398] | 10.8 (active) | 11.4 (active) | 9.9 (active)
32 | CAARGRYSRGAGNASASA [FS-1622] | 1.05 | 0.971 (inactive) | 1.84
33 | CAEVVWSTWVAGNASASA [HC127] | 0.227 (inactive) | 0.0628 (inactive) | -0.337 (inactive)
34 | CAKQRRIVGIAGNASASA [FS-2869] | 0.0283 (inactive) | -0.751 (inactive) | 0.888 (inactive)
35 | CARYRRTVGIAGNASASA [FS-2851] | 2.96 | 3.86 (active) | 6.08 (active)
36 | CARYRRCVGWAGNASASA [FS-2389] | 3.27 | 2.12 | 5.02 (active)
37 | CARMCRVAGWAGNASASA [FS-2046] | 0.157 (inactive) | -0.469 (inactive) | 0.75 (inactive)
38 | CARYRRLTGDAGNASASA [FS-1843] | -1.17 (inactive) | -0.169 (inactive) | 1.01
39 | CARYCRGVSAAGNASASA [FS-1941] | -0.864 (inactive) | -0.376 (inactive) | -0.444 (inactive)
40 | CAQCTTPCSGAGNASASA [HC1962] | -0.946 (inactive) | 0.921 (inactive) | -0.234 (inactive)
41 | CAYCTTPCSGAGNASASA [HC1949] | -0.657 (inactive) | -1.14 (inactive) | -0.156 (inactive)
42 | CASEECSQHLAGNASASA [HC1677] | 1.1 | 1.14 | 0.289 (inactive)
43 | CAGPLWILQAAGNASASA [HC609] | 1.21 | -0.216 (inactive) | 0.172 (inactive)
44 | CAVRSRMRRAAGNASASA [FS-1500] | 11 (active) | 10.2 (active) | 8.12 (active)
45 | CAVRSRHLRAAGNASASA [FS-632] | 9.71 (active) | 9.82 (active) | 8.62 (active)
46 | CALPSRQKKAAGNASASA [FS-1365] | 0.168 (inactive) | 0.828 (inactive) | 1.92
47 | CAPSFRDRRAAGNASASA [FS-1244] | 9.04 (active) | 11.1 (active) | 9 (active)
48 | CAVPSRQSRAAGNASASA [FS-207] | 7.32 (active) | 8.36 (active) | 8.3 (active)
49 | CACSFTTLPAAGNASASA [HC499] | -0.00686 (inactive) | 0.0583 (inactive) | 0.931 (inactive)
